This passage reports growth results from PubChem BioAssay (NCI).

The panel holds about 83,000 compounds, 20% with a hit somewhere; the sample as a whole holds those more often.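 Treatment: one concentration, 48 hours, 96-well format. Scoring: percent growth, with anything below 10 considered active.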 Calls of active or inactive are those of the source.

This test concerns A498 renal. Put plainly: NCI-60 one-dose screen, 48 h (100 = growth as untreated, 0 = no growth, -100 = all killed). As to conditions: 10 µM unless noted.
As to `CCc1ccccc1NC(=O)c1sc2nc3c(cc2c1N)C(=O)CCC3`, the growth is -9.7% (active).

Turning to `CCOC(=O)N1CCN(c2nc(Nc3cc(C)[nH]n3)c3ccccc3n2)CC1`, the growth was -21.8% (active).

As to `CN1CCCCC1CCN1c2ccccc2Sc2ccc(Cl)cc21` (configuration not stated), the growth is 74.9% (inactive).

In the case of `COc1c(Cl)cc(Cl)cc1Cl`, the growth was 96.5% (inactive).

In the case of `Cc1cc(Nc2nc(N3CCOCC3)nc3ccccc23)n[nH]1`, the growth is -13.4% (active).

As for `COc1ccc(C2CC(=O)Nc3c2c(C)nn3-c2nc3ccccc3[nH]2)cc1` (configuration not stated), the growth was 41.6% (inactive).

Turning to `COc1cc(-c2cc(-c3nc4ccc(Cl)cc4[nH]3)[nH]n2)cc(OC)c1OC`, the growth is 39.2% (inactive).

Turning to `Cc1noc(C)c1-c1cc(O)cc(C(O)c2ccccc2)c1` (configuration not stated), the growth was -3.34% (active).

Turning to `COc1ccc(-c2nc(Nc3cc(C)[nH]n3)c3ccccc3n2)cc1`, the growth is -18.1% (active).

Regarding `Cc1cc(Nc2nc(-c3cccnc3)nc3ccccc23)n[nH]1`, the growth is -19.7% (active).

For the compound `CC#Cc1nc2ccccc2c(=O)[nH]1`, the growth was -44.8% (active).

Consider `O=C(Nc1ccc(F)cc1)Nc1ccc(CCO)cc1`, for which the growth is 85.9% (inactive).

Regarding `CCCCNC(=O)NS(=O)(=O)c1ccc(N2N=C(c3cc(C)ccc3C)CC2c2cc(OC)c(OC)c(OC)c2)cc1` (configuration not stated), the growth was 34.6% (inactive).

For `COc1cc(C2C(C(=O)c3cccs3)=C(O)C(=O)N2CCN2CCOCC2)cc(OC)c1OC` (configuration not stated), the growth is 84.8% (inactive).

`NCc1cn2cc(Cl)sc2n1`: the growth is 90.8% (inactive).

Consider `CCCCCCCCCCCCN1CCCC(C)C1` (configuration not stated), for which the growth is 104% (inactive).

Take `O=c1c2cccc3c(Nc4ccccn4)ccc(c32)c2nc3ccccc3n12`: the growth is 92.3% (inactive).
